Compound activity (PubChem BioAssay)
Shown are actives, neighbours in structure and some others; about 1.2% of the full set was active somewhere.
MsrA inh: inhibitors of bovine MsrA. actives 0.75% (n = 360,000). inhibition, % at 15.5 µM. AID 651718. purified bovine MsrA, absorbance read-out; in the data active = inhibition above about 4.5%;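 also: 0% = vehicle wells with enzyme and 100% = reference inhibitor wells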
GC-B act: GC-B (human) receptor activation. P20594. HEK293-GC-B cells, CNP EC30, cGMP TR-FRET; 0% at EC30 CNP, 100% saturating CNP. activation, % at 10 µM. actives 0.11% (n = 370,000);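 active = activation at 10 µM reaching about 35% in either raw or pattern-adjusted values, limit read from the data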
NPR1 activator: GC-A (human) enzyme activation | HEK293 GC-A cells, cGMP TR-FRET, EC30 ANP; 0% at EC30 ANP, 100% saturating ANP | activation, % at 10 µM | actives 0.14% (n = 370,000); in the data active = activation above about 40%
Target sequence (P16066 whole entry, looked up): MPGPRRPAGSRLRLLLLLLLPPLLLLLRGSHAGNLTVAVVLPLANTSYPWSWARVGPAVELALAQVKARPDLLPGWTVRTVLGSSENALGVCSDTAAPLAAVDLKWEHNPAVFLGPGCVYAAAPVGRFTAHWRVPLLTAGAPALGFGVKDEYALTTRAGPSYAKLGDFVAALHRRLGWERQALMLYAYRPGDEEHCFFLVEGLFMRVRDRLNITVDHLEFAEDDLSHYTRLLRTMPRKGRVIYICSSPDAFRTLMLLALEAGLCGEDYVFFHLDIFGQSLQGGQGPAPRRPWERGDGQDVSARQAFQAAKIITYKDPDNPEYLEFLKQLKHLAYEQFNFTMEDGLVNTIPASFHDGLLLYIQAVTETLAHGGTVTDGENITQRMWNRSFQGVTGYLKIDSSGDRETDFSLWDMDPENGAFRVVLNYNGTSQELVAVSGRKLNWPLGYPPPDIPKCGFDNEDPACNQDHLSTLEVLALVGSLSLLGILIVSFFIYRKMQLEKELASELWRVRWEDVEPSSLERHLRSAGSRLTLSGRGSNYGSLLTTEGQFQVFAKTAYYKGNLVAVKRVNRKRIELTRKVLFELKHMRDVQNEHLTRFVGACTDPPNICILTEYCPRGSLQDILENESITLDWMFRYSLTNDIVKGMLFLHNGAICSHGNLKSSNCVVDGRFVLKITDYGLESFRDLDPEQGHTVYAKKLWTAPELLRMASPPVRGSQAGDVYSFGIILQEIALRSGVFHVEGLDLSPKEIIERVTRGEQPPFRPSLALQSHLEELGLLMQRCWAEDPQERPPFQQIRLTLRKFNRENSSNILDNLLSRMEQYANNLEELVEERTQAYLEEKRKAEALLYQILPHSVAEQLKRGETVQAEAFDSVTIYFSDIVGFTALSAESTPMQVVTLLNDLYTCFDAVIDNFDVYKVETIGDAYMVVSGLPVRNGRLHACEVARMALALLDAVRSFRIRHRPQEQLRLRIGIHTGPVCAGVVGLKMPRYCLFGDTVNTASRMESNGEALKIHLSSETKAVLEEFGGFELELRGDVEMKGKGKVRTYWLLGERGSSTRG
bovine MsrA act: activates bovine MsrA enzyme; activation, % at 10.6 µM; AID 602163; actives 0.3% (n = 360,000); purified bovine MsrA, absorbance read-out; in the data active = activation above about 7.5%;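 also: 0% = vehicle and 100% = reference activator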
Active calls of the source: *; ! = a repeat was not active.

Results for CC(=O)c1c(C)nc2ccc(Br)cc2c1-c1ccccc1 ?
MsrA inh: -1; GC-B act: -9; NPR1 activator: -18; bovine MsrA act: -2

Results for CCOC(=O)CN1CCC(c2cc(-c3ccc(Cl)cc3)n[nH]2)CC1 ?
MsrA inh: 0; GC-B act: -5; NPR1 activator: 62*; bovine MsrA act: 1

How did COc1ccc(OC)c2[nH]c(C(=O)N/N=C/c3ccccc3O)cc12 do in these assays?
MsrA inh: 3; GC-B act: -10; NPR1 activator: -2; bovine MsrA act: -1

Results for O=C(CSc1nnc(-c2ccc(Cl)cc2)n1C1CCCCC1)NN=Cc1c(O)ccc2ccccc12 ?
GC-B act: 7; NPR1 activator: -5

What do the screens show for `CCc1nc(NC(=O)c2sc(C)nc2C)sc1C(=O)OC`?
MsrA inh: 4.6*; GC-B act: 2; NPR1 activator: 1; bovine MsrA act: -3

Results for CCN1C(=O)N(S(=O)(=O)C(F)(F)F)[C@@H](c2ccccc2)C(C(=O)OC)=C1C ?
MsrA inh: 0; GC-B act: -5; NPR1 activator: -5; bovine MsrA act: -7

Results for Cc1cc(-c2n[nH]c(=S)n2N=Cc2c3ccccc3cc3ccccc23)n[nH]1 ?
GC-B act: 0; NPR1 activator: -2

What do the screens show for `CC(Sc1ccc2ccccc2n1)C(=O)O` (configuration not stated)?
MsrA inh: 2; GC-B act: 29; NPR1 activator: 48*!; bovine MsrA act: -10

Results for CC(C)(C)C(=O)COC(=O)CNC(=O)c1ccc(Oc2ccccc2)cc1 ?
MsrA inh: 1; GC-B act: -1; NPR1 activator: 42*; bovine MsrA act: -3

Results for CCN(C(=O)CSc1nc2nc(C)cc(C)n2n1)c1cccc(C)c1 ?
MsrA inh: 0; GC-B act: 1; NPR1 activator: 5; bovine MsrA act: -10

Results for Nc1nc2c(Br)ccc(Br)c2cc1C(=O)NCc1cccc2ccccc12 ?
MsrA inh: 0; GC-B act: -10; NPR1 activator: 3; bovine MsrA act: -2

Results for Cc1ccc(NC(=O)C2CCN(c3ncccn3)CC2)cc1C ?
GC-B act: 3; NPR1 activator: -3

What do the screens show for `COc1ccc(CCN2CC(O)=C(c3nc4ccccc4c(=O)[nH]3)C2=N)cc1OC`?
MsrA inh: 1; GC-B act: -2; NPR1 activator: 70*; bovine MsrA act: -2

Results for COc1ccc(CCN2CC(O)=C(c3nc(C)cs3)C2=N)cc1OC ?
MsrA inh: 1; GC-B act: -9; NPR1 activator: -7; bovine MsrA act: -7

Results for O=C(NCC1COCCO1)C1CCN(S(=O)(=O)c2ccc(Br)s2)CC1 (configuration not stated) ?
GC-B act: -4; NPR1 activator: 6

How did C[C@@H]1CNCCN1c1ccc(N2CCS(=O)(=O)CC2)c(C#N)c1 do in these assays?
MsrA inh: 1; GC-B act: -1; NPR1 activator: -4

Results for CCOC(=O)c1c(NC(=O)C(=O)N/N=C/c2ccc(OCC)cc2)sc2c1CCCCC2 ?
MsrA inh: -1; GC-B act: 4; NPR1 activator: 4; bovine MsrA act: -4

What do the screens show for `CC(C)(C)c1ccc(S(=O)(=O)N2CCC(C(=O)NCC3COCCO3)CC2)cc1` (configuration not stated)?
GC-B act: -4; NPR1 activator: -1

Results for CCOC(=O)c1cc2ccc(OC)cc2oc1=O ?
MsrA inh: 4.6*; GC-B act: -2; NPR1 activator: 1; bovine MsrA act: -6

What do the screens show for `COc1ccc(/C=C/c2nc3ccccc3n2C)cc1`?
MsrA inh: 5.5*; GC-B act: -6; NPR1 activator: -3; bovine MsrA act: -14

How did O=C1CCCC(O)=C1C=Nc1ccc(O)cc1 do in these assays?
MsrA inh: 4.6*; GC-B act: -2; NPR1 activator: -3; bovine MsrA act: -4

What do the screens show for `CCOC(=O)[C@]12CCCCC/C=C\1N(CCc1ccc(Cl)cc1)C(=O)[C@H]2CC(=O)NCCc1ccccc1OC`?
GC-B act: -4; NPR1 activator: -1

How did Oc1ccc(-c2nc3ncccn3c2Nc2ccc3c(c2)OCO3)cc1 do in these assays?
MsrA inh: 2; GC-B act: 2; NPR1 activator: 39; bovine MsrA act: -4

Results for O=C1OCCN1C(=O)[C@H]1[C@H](c2ccc([N+](=O)[O-])cc2)C(c2ccc(F)cc2)=NN1c1ccc(Br)cc1 ?
MsrA inh: 4.7*; GC-B act: -3; NPR1 activator: -2; bovine MsrA act: -12

How did N#CCC[C@@H]1CC[C@]2(CCCN(Cc3ccccc3)C2)O1 do in these assays?
GC-B act: 5; NPR1 activator: -3

Results for CC1CCN(c2nc3nonc3nc2N2CCC(C)CC2)CC1 ?
MsrA inh: -1; GC-B act: -4; NPR1 activator: -4; bovine MsrA act: -1

How did C1CCN(c2nc3nonc3nc2N2CCCC2)C1 do in these assays?
MsrA inh: 5.1*; GC-B act: 0; NPR1 activator: 1; bovine MsrA act: -4

How did CCOC(=O)c1c(-c2ccc(C)o2)csc1NC(=S)NC(=O)c1cccs1 do in these assays?
MsrA inh: -1; GC-B act: 37*; NPR1 activator: 29; bovine MsrA act: -3

How did CCn1c(/C=C/N(C(C)=O)c2ccccc2)[n+](CCCS(=O)(=O)[O-])c2cc(Cl)c(Cl)cc21 do in these assays?
MsrA inh: 4.6*; GC-B act: 6; NPR1 activator: 4; bovine MsrA act: -6

How did C=CCOc1ccc(/C=C2/C(=O)ON=C2C)cc1OC do in these assays?
MsrA inh: 0; GC-B act: 23; NPR1 activator: 41*; bovine MsrA act: -1

Results for O=C(CCn1nnc2ccccc21)N1CCN(Cc2ccc3c(c2)OCO3)CC1 ?
GC-B act: -6; NPR1 activator: 0

Results for Cc1ccsc1/C=C(\CC(=O)O)c1nc2ccccc2o1 ?
MsrA inh: 4.6*; GC-B act: 4; NPR1 activator: 1; bovine MsrA act: -8

What do the screens show for `CN(C)C=Nc1nc2c(Br)ccc(Br)c2cc1C(=O)NCC(C)(C)C`?
GC-B act: -8; NPR1 activator: 48*

What do the screens show for `Nc1ccccc1-n1nc2ccc3ccccc3c2n1`?
MsrA inh: 0; GC-B act: -4; NPR1 activator: 4; bovine MsrA act: -1

How did Cc1cc(NS(=O)(=O)c2ccc(NC(=O)CSc3nnc(-c4cccnc4)n3-c3ccccc3)cc2)nc(C)n1 do in these assays?
GC-B act: 4; NPR1 activator: 2

How did CCCOc1ccc(F)cc1-c1cc(C(=O)Nc2ccc(OC)cc2C)[nH]n1 do in these assays?
MsrA inh: 1; GC-B act: 62*; NPR1 activator: 58*; bovine MsrA act: -3

What do the screens show for `Nc1[nH]c(C(=O)c2ccccc2)c(-c2ccccn2)c1C(=O)c1c[nH]c2ccc(Br)cc12`?
GC-B act: -4; NPR1 activator: -3

Results for CC(=O)CC[C@@H]1CC[C@]2(CCCN(S(=O)(=O)c3ccccc3)C2)O1 ?
GC-B act: -2; NPR1 activator: -1
